In PubChem BioAssay (NCATS):
Values without a mark were called inactive. Calls of active or inactive are those of the source. Calls follow the shape of the dose curve; as a rule, active = well fitted inhibition curve with a large enough effect; inconclusive = small, poorly fitted or top-dose-only effect; inactive = no such curve, though single readings can be large or run the other way.

assay: qHTS assay for measurement of the activity of small molecule inhibitors on Zika virus induced Caspase-3 activity in human astrocytoma cells (AID 1224859); conditions: SNB-19 ZIKV-induced caspase-3/7, luminescence, 6 h; series mostly up to 45.7 µM; activity change, negative = inhibition: at the top concentration
Description: National Center for Advancing Translational Sciences [NCATS]
Johns Hopkins University School of Medicine
Increase in the Caspase-3 activity indicates an activation of apoptosis cell death pathway caused by Zika virus infection in certain types of neuronal cells including human neural progenitor cells (hNPCs), astrocytes, and astrocytoma cell line (SNB-19). This cell-based caspase-3 activity assay measures the increased caspase-3 activity in the astrocytoma cell line (SNB-19) after a 6-hour Zika virus infection with a luminescence readout. A decrease in the luminescence signal in this assay by small molecule treatment indicates an inhibitory effect of that small molecule on the Zika virus induced caspase-3 activity that may correlate with its effect on reduction of Zika virus caused cell death.
The medium for SNB-19 cells is composed of RPMI 1640 (ATCC, Cat.# 30-2001), 10% fetal bovine serum (FBS) (GE healthcare Life Sciences, Cat.# SH30071.03), and 1% Pen/Strep (Gibco, Cat.# 15140-122). A Caspase-Glo 3/7 assay kit (catalog number G8092; Promega, Madison, WI) was used to detect caspase-3 activity induced by Zika virus infection in human cells. The reagent mixture was reconstituted as described in the protocol from the manufacturer. Polystyrene tissue culture treated and PDL coated white plates were obtained from Greiner Bio-One (Monroe, NC). Cells were seeded in 384- or 1536-well assay plates and cultured at 37 C with 5% CO2 for 16 to 20 hours. The typical cell seeding density in the 1536-well plate assay is 250 cells/well in 3ul medium for SNB-19 cells in tissue culture treated plates. Compounds were added to cells and incubated for one hour before addition of ZIKV solution to cells (2 FFU/cell). After incubation at 37 C with 5% CO2 for 6 hours, the reagent mixture of Caspase-Glo 3/7 assay kit was added to each well, followed by incubation at room temperature for 30 minutes. The luminescence intensity of the assay plates was measured using a ViewLux plate reader (PerkinElmer). Data were normalized by using the cell-containing wells without ZIKV as a negative control (0% induction of caspase 3/7 activity) and wells containing ZIKV infected cells (Caspase-3 activity induced) as a positive control (100% induction of caspase 3 activity). The percentage inhibitions of the increased Caspase-3 activity by small molecule inhibitors were then calculated.
Potency is read from the fitted curve at half-maximal effect.

Structure (SMILES)	activity change, negative = inhibition	Potency
O=C1C(CCC(O)c2ccc(F)cc2)C(c2ccc(O)cc2)N1c1ccc(F)cc1 (stereo not given)	9.18%	–
CC(C)N(CCCNC(=O)Nc1ccc(C(C)(C)C)cc1)C[C@H]1O[C@@H](n2cc(Br)c3c(N)ncnc32)[C@H](O)[C@H]1O	-3.7%	–
CNC(=O)c1c(-c2ccc(F)cc2)oc2cc(N(CCO)S(C)(=O)=O)c(C3CC3)cc12	-5.01%	–
Nc1[nH]nc2nnc(-c3c(-c4ccccc4)nn4ccccc34)cc12	34.9%	–
O=C1NC(=O)C(c2cnc3ccccn23)=C1c1cn2c3c(cccc13)CN(C(=O)N1CCOCC1)CC2	37.2%	–
CC1(C)[C@H]2CC[C@]3(C)[C@@H](C(=O)C=C4[C@@H]5C[C@@](C)(C(=O)O)CC[C@]5(C)CC[C@]43C)[C@@]2(C)CC[C@@H]1O	13.9%	–
CCOC(=O)[C@H]1O[C@H]1C(=O)N[C@@H](CC(C)C)C(=O)NCCC(C)C	94.8%	–
COc1ccc(-c2cc3nccn3c(Nc3ncccc3C(N)=O)n2)cc1OC	0.0747%	–
COc1cc(CNC(=O)CCCCC=CC(C)C)ccc1O	-5.21%	–
CSc1cccc(Nc2ncc3cc(-c4c(Cl)cccc4Cl)c(=O)n(C)c3n2)c1	24.1%	–
O=C(O)C1=NC(C(=O)O)CC(C=CN2c3cc(O)c(OC4OC(CO)C(O)C(O)C4O)cc3CC2C(=O)O)=C1 (stereo not given)	13.8%	–
CCNC(=O)[C@H]1O[C@@H](n2cnc3c(N)nc(NCCc4ccc(CCC(=O)O)cc4)nc32)[C@H](O)[C@H]1O	24%	–
Nc1ccc(-c2ccc3ncc4ccc(=O)n(-c5cccc(C(F)(F)F)c5)c4c3c2)cn1	59.9%	–
CNC1[C@H](O)C(O[C@@H]2C(O)C(O[C@H]3O[C@H]([C@@H](C)NC)CC[C@H]3N)[C@@H](N)C[C@H]2N)OC[C@]1(C)O (stereo not given in full)	-2.3%	–
COc1ccc(Cn2ccc3ccc(C(=O)NO)cc32)cc1	30.1%	–
COc1c(C)cnc(Cn2cnc3c(Cl)nc(N)nc32)c1C	25.9%	–
COc1cc([C@@H]2c3cc4c(cc3[C@@H](O[C@@H]3O[C@@H]5CO[C@@H](C)O[C@@H]5[C@H](O)[C@@H]3O)[C@H]3COC(=O)[C@H]23)OCO4)cc(OC)c1O	-12.6%	–
CCOc1ccccc1N=Nc1c(C)[nH]n(-c2nc(-c3ccccc3)cs2)c1=O	0.79%	–
Clc1ccc(C2(c3ccc(-c4cn[nH]c4)cc3)CCNCC2)cc1	4.56%	–
CC(=O)NCCC(=O)N[C@@H](CCC(N)=O)C(=O)N[C@@H](CO)C(=O)N[C@@H](CCC(N)=O)C(=O)N[C@@H](CCC(N)=O)C(=O)N[C@H](C(=O)N[C@@H](Cc1ccccc1)C(=O)N[C@]1(C)CCCCCCC=CCCC[C@@](C)(C(=O)N[C@@H](CCC(N)=O)C(=O)N[C@@H](CC(N)=O)C(N)=O)NC(=O)[C@H](CC(C)C)NC(=O)[C@H](CC(C)C)NC(=O)[C@@H](CCCNC(=N)N)NC(=O)[C@H](Cc2c[nH]c3ccccc23)NC(=O)[C@H](CC(C)C)NC(=O)[C@H](CC(N)=O)NC1=O)[C@H](C)O	53.2%	–

Structure (SMILES)	activity change, negative = inhibition	Potency
CNc1nc(-c2ccc3c(N)n[nH]c3c2)cc(N2C[C@@H](C(=O)NC3CCCCC3)CC[C@@H]2C)n1	15.5%	–
CC=C(C(=CC)c1ccc(O)cc1)c1ccc(O)cc1	1.13%	–
CC(C)n1c(C=C[C@H](O)C[C@H](O)CC(=O)O)c(-c2ccc(F)cc2)c2ccccc21	-22%	–
OC[C@H]1O[C@@H](O[C@H]2[C@@H](O)[C@@](O)(CO)O[C@@H]2CO)[C@H](O)[C@@H](O)[C@@H]1O	-8.74%	–
Cc1ccc(S(=O)(=O)Nc2nc3ccccc3nc2Nc2ccc3nsnc3c2)cc1	61.9% [at 20.5 µM]	–
CN1CCc2c(n(Cc3ccc(C(=O)NO)cc3)c3ccccc23)C1	63.3%	–
Cc1cc(OCCCS(C)(=O)=O)cc(C)c1-c1cccc(COc2ccc3c(c2)OC[C@H]3CC(=O)O)c1	-21.5%	–
C[C@H]1COC2=C1C(=O)C(=O)c1c2ccc2c1CCCC2(C)C	15%	–
CN1CC(=O)NC1=NC(=O)Nc1cccc(Cl)c1	16.7%	–
O=C(CCCN1CCN(c2ccc(F)cc2)CC1)NC1c2ccccc2CSc2ccccc21 (stereo not given)	75.5%	–
CNC(=O)c1ccc2c(C(=Nc3cccc(CN(C)C)c3)c3ccccc3)c(O)[nH]c2c1	72.1%	–
CCC(C)SSc1ncc[nH]1 (stereo not given)	-2.44%	–
COc1cc(Nc2nc3ccccc3nc2NS(=O)(=O)c2ccc(NC(=O)c3ccc(C)c(OC)c3)cc2)cc(OC)c1	4.68%	–
C[C@H]1[C@H](O)O[C@@H]2O[C@@]3(C)CC[C@@H]4[C@H](C)CC[C@@H]1[C@@]24OO3	-5.21%	–
COc1ccc(C=CC(=O)Nc2ccccc2C(=O)O)cc1OC	–	2.64 µM (active)
Cc1cnc(Nc2cccc(CN3CCOCC3)c2)nc1Nc1cccc(S(=O)(=O)NC(C)(C)C)c1	27.5%	–
COc1cc2c(cc1OC)CC(=O)N(CCCN(C)C[C@H]1Cc3cc(OC)c(OC)cc31)CC2	23.3%	–
CC1=C[C@@H]2[C@@H]([C@@H](O)C[C@@]3(C)[C@H]2C[C@@H](C)[C@]3(O)C(=O)CO)[C@@]2(C)Cc3cnn(-c4ccccc4)c3C=C12	17%	–
CC(C)[C@H](O)C(=O)N[C@@H](C)C(=O)N[C@@H]1C(=O)N(C)CCc2ccccc21	16.4%	–
COc1cc(Cl)cn2c(-c3cccc(NC4CNC4)n3)cnc12	10.4%	–
